The nature of assay [1]: ATG_CRE_CIS: Attagene CIS-FACTORIAL HepG2 Assay for human cAMP Responsive Element (CRE) binding protein 3 (AID 2282926). The settings on record: HepG2 CRE cis-reporter, Attagene multiplexed mRNA; actives raise or lower the signal. The procedure, abridged: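 We dosed HepG2 cells bearing multiple cis-promoter reporter units for 24 h and measured reporter mRNA by RT-PCR with capillary electrophoresis detection. Bidirectional concentration-response fitting used DMSO as negative control.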

The target of assay [2] is CCAAT/enhancer-binding protein beta (Homo sapiens) (UniProt P17676). Kind of assay: ATG_C_EBP_CIS: Attagene CIS-FACTORIAL HepG2 Assay for human CCAAT/Enhancer Binding Protein (C/EBP) beta (AID 2282927). The settings on record: HepG2 Attagene cis-factorial transcription factor reporter; actives raise or lower the signal. The procedure, abridged: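 Endogenous transcription factor activity in human liver HepG2 cells is inferred from induction of a CEBPB-linked reporter mRNA. Exposure lasts 24 h; activity is fitted in both directions relative to DMSO.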

In assay [3] the target is Aryl hydrocarbon receptor (Homo sapiens) (UniProt P35869). Kind of assay: ATG_Ahr_CIS: Attagene CIS-FACTORIAL HepG2 Assay for human Aryl Hydrocarbon Receptor (Ahr) (AID 2282930). The following applies: HepG2 AhR cis-factorial reporter transcription; actives raise or lower the signal. In outline: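 Transient MRTU transfection of HepG2 → 24 h compound exposure → total RNA, oligo(dT) RT → PCR, 6-FAM extension, HpaI cut → CE fluorescence. DMSO = baseline; bidirectional curve fit.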

Assay [4] in a line: ATG_AP_1_CIS: Attagene CIS-FACTORIAL HepG2 Assay for human Activator Protein 1 (AP-1) (AID 2282931). The following applies: HepG2 Attagene cis-factorial AP-1 reporter mRNA; actives raise or lower the signal. In outline: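 HepG2 cells transiently transfected with cis-element-driven reporter transcription units, dosed for 24 hours. Reporter mRNA measured by RT-PCR, 6-FAM labelling, HpaI digestion and capillary electrophoresis. Bidirectional fitting against DMSO baseline.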

The nature of assay [5]: ATG_AP_2_CIS: Attagene CIS-FACTORIAL HepG2 Assay for human Activator Protein 2 (AP-2) (AID 2282932). The settings on record: HepG2 AP-2 cis-reporter, Attagene transcription factor profiling; actives raise or lower the signal. In outline:
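Step one: transient transfection of HepG2 with reporter transcription units. Step two: 24 h chemical exposure. Step three: RNA extraction, RT-PCR, labelled fragment analysis by capillary electrophoresis; DMSO serves as baseline.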

Assay [6] is described as follows: ATG_BRE_CIS: Attagene CIS-FACTORIAL HepG2 Assay for human Bone Morphogenetic Protein (BMP) Response Element (BRE) (AID 2282933). The following applies: HepG2 BMP response element reporter, Attagene transcription factor profiling; actives raise or lower the signal. The procedure, abridged: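 After a 24 h chemical treatment, transiently transfected HepG2 cells were lysed for RNA; reporter transcripts were quantified by fluorescent RT-PCR and capillary electrophoresis, normalised to DMSO.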

Assay [7] deals with Retinoic acid receptor alpha (Homo sapiens) (UniProt P10276). The experiment in a line: ATG_DR5_RAR_CIS: Attagene CIS-FACTORIAL HepG2 Assay for human Retinoic Acid Receptor Alpha (RARE), DR5 submotif (AID 2282934). The settings on record: HepG2 Attagene cis-factorial RARE DR5 reporter, mRNA; actives raise or lower the signal. In outline:
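Transient MRTU transfection of HepG2; 24 h compound treatment; TriZol RNA, oligo(dT) RT, PCR, FAM labelling, capillary electrophoresis. Bidirectional fit vs DMSO. Endogenous TF activity at DR5 RARE.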

For assay [8], the target named is Transcription factor E2F1 (Homo sapiens) (UniProt Q01094). The experiment in a line: ATG_E2F_CIS: Attagene CIS-FACTORIAL HepG2 Assay for human E2F Transcription Factor 1 (AID 2282935). The settings on record: HepG2 Attagene cis-reporter, E2F reporter RNA transcripts; actives raise or lower the signal. The procedure, abridged:
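Total RNA from 24 h-treated, reporter-transfected HepG2 cells undergoes DNase I treatment, oligo(dT) reverse transcription, PCR and 6-FAM primer extension before capillary electrophoresis.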

The nature of assay [9]: ATG_E_Box_CIS: Attagene CIS-FACTORIAL HepG2 Assay for human Enhancer Box (E-box) (AID 2282936). The settings on record: HepG2 E-box cis-reporter transcription, actives raise or lower the signal. In outline: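 DMSO served as negative control and baseline for bidirectional fitting. Human hepatoma HepG2 cells, transiently transfected with cis-reporter constructs, were dosed 24 h; reporter mRNA read by RT-PCR and capillary electrophoresis.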

Assay [10] can be described thus: ATG_M_61_CIS: Attagene CIS-FACTORIAL HepG2 Assay for M61 Transcription Factor (Internal Marker) (AID 2282937). The settings on record: HepG2 Attagene CIS-FACTORIAL M61 internal marker reporter; actives raise or lower the signal. The procedure, abridged: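 HepG2 cells transiently transfected with multiplexed cis-promoter reporter units reporting endogenous transcription factor activity, measured 24 h after dosing. Reporter mRNA quantified by RT-PCR and capillary electrophoresis; bidirectional fit against DMSO baseline.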

Assay [11] can be described thus: ATG_EGR_CIS: Attagene CIS-FACTORIAL HepG2 Assay for human Early Growth Response 1 (EGR1) (AID 2282938). The following applies: HepG2 Attagene CIS-FACTORIAL EGR reporter mRNA; actives raise or lower the signal. In outline:
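HepG2 cells transiently transfected with cis-element-driven multiplexed reporter units, dosed for 24 h. EGR1-element reporter mRNA quantified by RT-PCR, 6-FAM labelling, HpaI digestion and capillary electrophoresis; bidirectional fit versus DMSO.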

The nature of assay [12]: ATG_ERE_CIS: Attagene CIS-FACTORIAL HepG2 Assay for Estrogen Response Element (ERE) (AID 2282940). The following applies: HepG2 ERE cis-reporter, Attagene RNA transcript; actives raise or lower the signal. The procedure, abridged: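 Measuring endogenous transcription factor output, the assay doses transfected HepG2 cells for 24 hours and quantifies reporter transcripts by fluorescent RT-PCR and capillary electrophoresis, with DMSO as baseline.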

Assay [13] can be described thus: ATG_Ets_CIS: Attagene CIS-FACTORIAL HepG2 Assay for human Erythroblast Transformation Specific (ETS) (AID 2282941). The following applies: HepG2 ETS cis-reporter transcription, actives raise or lower the signal. The procedure, abridged: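 Human HepG2 hepatoma cells were transiently transfected with promoter-driven reporter constructs and treated for 24 hours. Reporter transcripts were quantified by RT-PCR with fluorescent primer extension; bidirectional curve fitting used DMSO as reference.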

In assay [14] the target is Hepatocyte nuclear factor 3-beta (Homo sapiens) (UniProt Q9Y261). The experiment in a line: ATG_FoxA2_CIS: Attagene CIS-FACTORIAL HepG2 Assay for human Forkhead box A2 (FOXA2) (AID 2282942). The settings on record: HepG2 cis-reporter transcription factor activity, 24 h; actives raise or lower the signal. The procedure, abridged:
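HepG2 transiently transfected with a multiplexed cis-promoter reporter library read endogenous FOXA2 activity. After 24 h compound exposure, reporter mRNA was quantified by RT-PCR, HpaI digestion and capillary electrophoresis. Bidirectional fit against DMSO.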

A short description of assay [15]: ATG_FoxO_CIS: Attagene CIS-FACTORIAL HepG2 Assay for human Forkhead box O (FoxO) (AID 2282943). The following applies: HepG2 Attagene cis-reporter, FoxO element, mRNA; actives raise or lower the signal. The procedure, abridged:
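HepG2, transient MRTU transfection (cis element, endogenous TFs). Dose 24 h. TriZol RNA → oligo(dT) RT → PCR → 6-FAM primer extension → HpaI cut → CE. Gain/loss vs DMSO.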

A short description of assay [16]: ATG_GATA_CIS: Attagene CIS-FACTORIAL HepG2 Assay for human GATA Binding Protein (AID 2282944). The following applies: HepG2 GATA cis-element reporter, Attagene multiplex mRNA; actives raise or lower the signal. In outline: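 Measures endogenous transcription factor-driven reporter mRNA in HepG2 cells transiently carrying cis-regulated constructs. 24 h dosing; RNA via oligo(dT) reverse transcription, PCR, HpaI digestion, capillary electrophoresis; fitted relative to DMSO.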

Assay [17] can be described thus: ATG_GLI_CIS: Attagene CIS-FACTORIAL HepG2 Assay for human Zinc Finger Protein GLI1 (AID 2282945). The following applies: HepG2, Attagene cis-factorial reporter mRNA, GLI element; actives raise or lower the signal. The procedure, abridged:
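Bidirectional curve fits relative to DMSO, using reporter mRNA levels from RT-PCR plus capillary electrophoresis. Cells were HepG2 transiently carrying cis-regulated reporter constructs, harvested 24 h after dosing.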

Assay [18] in a line: ATG_DR4_LXR_CIS: Attagene CIS-FACTORIAL HepG2 Assay for human Liver X Receptor (LXR), DR4 submotif (AID 2282929). The following applies: HepG2 Attagene DR4 cis-reporter, mRNA transcription; actives raise or lower the signal. The procedure, abridged:
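HepG2 cells were transiently transfected with multiple cis-regulated reporter units and dosed for 24 hours. The DR4 reporter mRNA was quantified by RT-PCR, 6-FAM labelling and capillary electrophoresis. Bidirectional fits used DMSO as baseline.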

The nature of assay [19]: ATG_M_19_CIS: Attagene CIS-FACTORIAL HepG2 Assay for M19 Transcription Factor (Internal Marker) (AID 2282939). The settings on record: HepG2 Attagene CIS-FACTORIAL M19 internal marker reporter; actives raise or lower the signal. The procedure, abridged:
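In this multiplexed cell assay, transiently transfected HepG2 reporter units report endogenous transcription-factor activity; after 24 hours of treatment, labelled reporter cDNA fragments are quantified by capillary electrophoresis and fitted bidirectionally against DMSO.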

Activity calls are given as the source filed them. The calls were made as follows: active = hit-call score of the fitted dose curve at least 0.9, where 1 is the maximum; inactive = score below 0.9.

These results are taken from PubChem BioAssay (EPA / NIEHS).

Chain of Aryl hydrocarbon receptor (Homo sapiens) (P35869 whole entry, looked up): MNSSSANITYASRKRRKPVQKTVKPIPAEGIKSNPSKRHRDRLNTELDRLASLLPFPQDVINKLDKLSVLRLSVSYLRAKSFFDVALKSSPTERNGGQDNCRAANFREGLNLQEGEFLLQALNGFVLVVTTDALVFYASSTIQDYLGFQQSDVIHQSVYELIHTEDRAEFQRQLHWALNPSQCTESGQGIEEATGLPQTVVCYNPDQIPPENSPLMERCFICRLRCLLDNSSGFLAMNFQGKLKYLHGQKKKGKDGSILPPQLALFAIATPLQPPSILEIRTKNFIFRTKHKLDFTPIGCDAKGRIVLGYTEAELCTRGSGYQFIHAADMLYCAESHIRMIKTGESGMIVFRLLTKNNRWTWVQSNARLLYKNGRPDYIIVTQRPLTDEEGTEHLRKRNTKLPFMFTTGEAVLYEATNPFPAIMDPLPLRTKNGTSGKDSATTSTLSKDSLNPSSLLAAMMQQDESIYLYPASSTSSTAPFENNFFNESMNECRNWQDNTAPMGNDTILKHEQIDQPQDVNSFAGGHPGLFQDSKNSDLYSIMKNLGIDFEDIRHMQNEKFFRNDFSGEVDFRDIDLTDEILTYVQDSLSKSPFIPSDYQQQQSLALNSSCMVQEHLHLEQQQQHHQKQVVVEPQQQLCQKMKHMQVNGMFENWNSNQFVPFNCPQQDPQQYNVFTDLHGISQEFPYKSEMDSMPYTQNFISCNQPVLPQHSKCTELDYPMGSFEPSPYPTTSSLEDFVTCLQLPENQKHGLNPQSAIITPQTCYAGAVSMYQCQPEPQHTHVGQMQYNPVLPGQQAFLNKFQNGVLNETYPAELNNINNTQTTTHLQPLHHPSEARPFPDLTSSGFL
Chain of CCAAT/enhancer-binding protein beta (Homo sapiens) (P17676 whole entry, looked up): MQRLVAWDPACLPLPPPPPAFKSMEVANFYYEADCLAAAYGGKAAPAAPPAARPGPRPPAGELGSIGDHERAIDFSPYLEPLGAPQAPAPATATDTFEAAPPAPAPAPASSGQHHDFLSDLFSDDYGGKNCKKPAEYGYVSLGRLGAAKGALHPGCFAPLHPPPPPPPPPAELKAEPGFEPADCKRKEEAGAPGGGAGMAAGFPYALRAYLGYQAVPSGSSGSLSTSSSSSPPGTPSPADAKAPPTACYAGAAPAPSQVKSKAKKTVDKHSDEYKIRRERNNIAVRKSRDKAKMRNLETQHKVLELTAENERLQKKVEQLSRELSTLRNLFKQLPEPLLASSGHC
Chain of Retinoic acid receptor alpha (Homo sapiens) (P10276 whole entry, looked up): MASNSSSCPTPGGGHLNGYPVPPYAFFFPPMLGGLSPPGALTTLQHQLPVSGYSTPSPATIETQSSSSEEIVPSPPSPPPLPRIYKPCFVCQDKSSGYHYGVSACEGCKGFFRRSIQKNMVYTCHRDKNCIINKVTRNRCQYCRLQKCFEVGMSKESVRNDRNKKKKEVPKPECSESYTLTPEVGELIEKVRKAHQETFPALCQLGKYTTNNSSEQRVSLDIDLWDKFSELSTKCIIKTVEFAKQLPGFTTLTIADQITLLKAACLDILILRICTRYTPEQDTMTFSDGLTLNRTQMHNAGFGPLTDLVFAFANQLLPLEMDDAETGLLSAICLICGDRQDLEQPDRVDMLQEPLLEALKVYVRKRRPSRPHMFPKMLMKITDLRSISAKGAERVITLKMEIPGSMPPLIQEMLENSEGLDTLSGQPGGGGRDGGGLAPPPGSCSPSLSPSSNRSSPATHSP
Chain of Hepatocyte nuclear factor 3-beta (Homo sapiens) (Q9Y261 whole entry, looked up): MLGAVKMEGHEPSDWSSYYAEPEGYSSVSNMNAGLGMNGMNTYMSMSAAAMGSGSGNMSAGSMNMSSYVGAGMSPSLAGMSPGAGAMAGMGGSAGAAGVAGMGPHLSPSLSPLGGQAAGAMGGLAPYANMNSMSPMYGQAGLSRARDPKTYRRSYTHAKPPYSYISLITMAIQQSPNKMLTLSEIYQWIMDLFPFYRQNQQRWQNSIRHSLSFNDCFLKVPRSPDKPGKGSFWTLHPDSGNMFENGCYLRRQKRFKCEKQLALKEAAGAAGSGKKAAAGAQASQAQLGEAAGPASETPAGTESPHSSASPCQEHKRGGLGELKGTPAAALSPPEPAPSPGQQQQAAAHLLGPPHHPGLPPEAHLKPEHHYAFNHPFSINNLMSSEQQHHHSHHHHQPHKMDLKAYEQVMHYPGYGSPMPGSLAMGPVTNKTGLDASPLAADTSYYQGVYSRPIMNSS
Chain of Transcription factor E2F1 (Homo sapiens) (Q01094 whole entry, looked up): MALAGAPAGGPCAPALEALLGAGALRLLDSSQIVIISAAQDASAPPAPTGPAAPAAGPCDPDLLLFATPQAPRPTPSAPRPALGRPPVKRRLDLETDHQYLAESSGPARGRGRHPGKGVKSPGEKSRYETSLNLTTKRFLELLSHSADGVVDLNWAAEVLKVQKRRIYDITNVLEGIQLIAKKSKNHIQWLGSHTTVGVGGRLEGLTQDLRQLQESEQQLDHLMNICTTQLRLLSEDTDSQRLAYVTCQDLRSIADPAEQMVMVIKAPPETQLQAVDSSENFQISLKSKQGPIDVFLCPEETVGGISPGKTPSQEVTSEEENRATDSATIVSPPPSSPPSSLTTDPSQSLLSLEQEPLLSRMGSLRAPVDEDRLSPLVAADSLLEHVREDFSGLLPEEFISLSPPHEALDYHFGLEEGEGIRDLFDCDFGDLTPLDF

As for `OCCCBr`, the result in [1], in assay [2], in assay [3], in [4], in assay [5] and in assay [6] was inactive. Moreover, the molecule was called inactive in assay [7], in assay [8], in assay [9], in assay [10], in [11] and in assay [12]. For the same molecule, the molecule was classed as inactive in assay [13], in assay [14], in assay [15], in assay [16] and in [17].

What is called AC50 is the concentration at which the activity in the assay is half-maximal. For `CC(C)(C)OOC(C)(C)CCC(C)(C)OOC(C)(C)C`, the result in assay [1], in assay [2], in assay [5], in assay [7], in assay [8] and in [9] was inactive. Besides, the molecule was classed as inactive in assay [10], in [11], in assay [19], in assay [13], in assay [14] and in assay [15]. Moreover, the outcome in assay [16] and in [17] was inactive. The AC50 in [18] was 100 µM (active); in [4], 100 µM (active); in [6], 161 µM (active).

Take `Oc1ccc2ccc3cccc4ccc1c2c34`: the molecule was classed as inactive in [1], in assay [2], in assay [4], in assay [5], in assay [6] and in assay [7]. Further, the outcome in assay [9], in assay [10], in assay [11], in assay [19], in [13] and in assay [14] was inactive. Besides, the molecule was called inactive in assay [15], in assay [16] and in [17].

Take `CCC(C)c1ccc(O)cc1` (configuration not stated): the AC50 in [1] was 59.7 µM (active); in assay [4] it was 69.8 µM (active); in assay [6], 100 µM (active). Moreover, the result in [2], in assay [5], in assay [8], in assay [9], in [10] and in assay [11] was inactive. In addition, the molecule was classed as inactive in [19], in [13], in [14], in [15], in [16] and in assay [17].

With `CO[C@@H]1[C@H](OC(=O)NC(=O)CCl)CC[C@]2(CO2)[C@H]1[C@@]1(C)O[C@@H]1CC=C(C)C`, the result in assay [1], in assay [2], in [3], in assay [4], in [5] and in assay [6] was inactive. For the same molecule, the molecule was called inactive in assay [7], in assay [9], in assay [10], in [11], in assay [12] and in assay [14]. Further, the molecule was classed as inactive in [15], in assay [16] and in [17]. Also, the AC50 in assay [13] is 47.8 µM (active).

In the case of `c1ccc2c(c1)oc1ccccc12`, the call in assay [1], in assay [2], in [18], in assay [4], in [5] and in assay [6] was inactive. For the same molecule, the call in assay [8], in assay [9], in [10], in [11], in assay [19] and in [13] was inactive. The result in [14], in assay [15], in [16] and in [17] was inactive.

Turning to `CC(C)N(Cc1ccccc1)C(=O)C(C)(C)C`, the molecule was classed as inactive in assay [1], in [2], in [18], in [3], in [4] and in assay [5]. In addition, the result in assay [6], in [7], in assay [9], in [10], in [11] and in assay [13] was inactive. The call in assay [14], in [15], in assay [16] and in [17] was inactive.
